Data reported in PubChem BioAssay AID595 (National Center for Advancing Translational Sciences (NCATS), 2007).
Hit rate of the full screen: of about 71,000 compounds, about 310 (0.44%) were called active. Roughly 5% stayed inconclusive and do not appear here. The list comes from a sample in which actives are over-represented; it also holds similar structures and randomly drawn compounds. Entries that show only a call come without a potency. Unmarked numbers belong to inactive results. Calls come from the whole dose curve; as a rule, active = well fitted curve in either direction with a large enough effect; inconclusive = small, poorly fitted or top-dose-only effect, or another doubt; inactive = flat fitted curve, though single readings scatter.

System: Hsp90 C-terminal peptide / TPR2A (Hop) interaction, human
Test: qHTS Assay for Disrupters of an Hsp90 Co-Chaperone Interaction
Conditions: AlphaScreen TPR2A-His6 binding biotin-Hsp90 C-terminal peptide; series mostly up to 57 µM
Potency is the fitted concentration of half-maximal effect.

Compound | activity change, negative = inhibition | Potency
c1ccc2c(Nc3ccncc3)nc(-c3ccc4c(c3)OCO4)nc2c1 | inactive | 
CCCc1cc(=O)[nH]c(SCC(=O)OCc2ccccc2)n1 | inactive | 
O=c1c(-c2cccs2)nc2cnc(Oc3ccccc3)nc2n1-c1ccccc1 | inactive | 
COc1ncc2nc(-c3ccc(Cl)cc3)c(=O)n(-c3ccccc3)c2n1 | inactive | 
c1cncc(CNc2ccnc(-c3ccc4c(c3)OCO4)n2)c1 | inactive | 
CCn1ccnc1C[C@@H]1COc2ccccc2O1 | inactive | 
CCCn1nnc2sc3c(c2c1=O)CCC(C)C3 (configuration not stated) | inactive | 
CCOC(=O)c1c(NC(=O)CSc2nnc(Cc3csc(N)n3)n2C)sc(C)c1C |  | 25.1 µM (active)
CO[C@@H]1/C=C\O[C@]2(C)Oc3c(C)c(O)c4c(O)c(c(CN(C)C)c(O)c4c3C2=O)NC(=O)/C(C)=C\C=C[C@@H](C)[C@@H](O)[C@H](C)[C@@H](O)[C@H](C)[C@H](OC(C)=O)[C@@H]1C | -3.79% [at 11 µM] | 
CCOC(=O)CNC(=O)CSc1nnc(-c2cccc(OC)c2)n1CC | inactive | 
COc1ccc(C(=O)N2CCC[C@@]3(CCN(C(=O)NC(C)C)C3)C2)cc1 | inactive | 
O=C(O)c1ccc(COCC(F)(F)F)cc1 | inactive | 
O=C1CCCc2c1[nH]c1ccc(Br)cc21 | inactive | 
N#Cc1ccccc1-c1ccc2ncnc(NCc3cccnc3)c2c1 | inactive | 
CC[C@@H]1Cc2cc(O)ccc2C2=C1c1ccc(O)cc1C[C@H]2CC | inactive | 
CCOC(=O)N1CCN(Cc2nc3c(c(=O)n(C)c(=O)n3C)n2Cc2ccccc2)CC1 | inactive | 
COc1ccccc1CNc1nc(-c2c(C)noc2C)nc2ccccc12 | inactive | 
O=C1c2ccccc2C(=O)C1c1ccccc1 | inactive | 
Cc1ccc2[nH]c(=O)c(-c3nc4c(C)cccn4c3NCc3ccco3)cc2c1 | inactive | 
COC(=O)[C@H]1[C@H]2C[C@H]3c4[nH]c5ccccc5c4CCN3C[C@@H]2CC[C@@H]1O | inactive | 
CC[C@H](c1ccccc1)c1cc(C(C)(C)C)cc(C(C)(C)C)c1O | 5.54% [at 11 µM] | 
CCCC[C@@H]1C[C@H]1C(NC(=O)c1ccc(-c2ccccc2)cc1)c1ccc(-c2ccccc2)cc1 (some centres not stated) | inactive | 
CC(C)[C@@H](CC(=O)N[C@@H]1CCNC[C@H]1C(=O)N[C@H](CC(=O)N[C@@H](CCC(=O)O)CC(=O)O)Cc1ccccc1)NC(=O)C[C@H](CO)NC(=O)[C@@H]1CNCC[C@H]1N | inactive | 
COCCn1c(=O)c(-c2cccs2)nc2cncnc21 | inactive | 
COc1ccccc1-c1nc(NCc2cccs2)c2ccccc2n1 | inactive | 
OCCCNCc1ccccn1 | -9.89% [at 11 µM] | 
CCCn1c(-c2ccc(F)cc2)nc2c(NCC3CCCN3CC)nc(C)nc21 (configuration not stated) | inactive | 
